“And” between values parts separate entries of the source, which are not always exact repeats. Identical values can stand only once. Hit rate of the full screen: of about 5,500 compounds, about 2,000 (36%) were called active. Roughly 18% stayed inconclusive and do not appear here. Cut-off read from the data, not from the text of the source: active = normalized growth mostly below about 0.91 (no sharp cut-off); inconclusive = no clear call, values can overlap the other calls; inactive = mostly above about 0.92. The list shows a part of the results.
Experiment: chemical genetic growth profiling, strain panel (AID 1159580);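 note: tested at 20 µM; growth read once vehicle control cultures reached saturation at 30 °C; 1 = growth at the plate median or of vehicle wells; lower values mean less growth of the strain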
Settings: S. cerevisiae deletion strains, growth OD

Measured: normalized growth

Cn1cnc([N+](=O)[O-])c1Sc1ncnc2nc[nH]c12
inactive: locus YAL021C, strain ccr4, stronger effect = lower value 1.03 | locus YAL026C, strain drs2, stronger effect = lower value 1.04 | locus YAL030W, strain snc1, stronger effect = lower value 1.02 | locus YAL040C, strain CLN3, stronger effect = lower value 1.01 | locus YBL061C, strain skt5, stronger effect = lower value 1.03 | locus YBR009C, strain hhf1, stronger effect = lower value 1.01 | locus YBR021W, strain FUR4, stronger effect = lower value 1.02 | locus YBR023C, strain chs3, stronger effect = lower value 1.02 | locus YBR171W, strain sec66, stronger effect = lower value 1.02 | locus YBR229C, strain ROT2, stronger effect = lower value 1.01 | locus YBR231C, strain swc5, stronger effect = lower value 1.01 | locus YBR279W, strain paf1, stronger effect = lower value 1.01 | locus YCL011C, strain gbp2, stronger effect = lower value 1.01 | locus YCL016C, strain dcc1, stronger effect = lower value 1.04 | locus YCL029C, strain bik1, stronger effect = lower value 0.997 | locus YCL069W, strain vba3, stronger effect = lower value 1.02 | locus YCR088W, strain abp1, stronger effect = lower value 1.02 | locus YDL005C, strain med2, stronger effect = lower value 1.01 | locus YDL035C, strain GPR1, stronger effect = lower value 1.03 | locus YDL040C, strain nat1, stronger effect = lower value 1.02 | locus YDL074C, strain BRE1, stronger effect = lower value 1.01 | locus YDL101C, strain DUN1, stronger effect = lower value 1.01 | locus YDL134C, strain PPH21, stronger effect = lower value 1.02 | locus YDL185W, strain tfp1, stronger effect = lower value 1 | locus YDL192W, strain arf1, stronger effect = lower value 0.994 | locus YDR001C, strain nth1, stronger effect = lower value 1.02 | locus YDR069C, strain doa4, stronger effect = lower value 1.02 | locus YDR101C, strain arx1, stronger effect = lower value 0.999 | locus YDR137W, strain rgp1, stronger effect = lower value 1.02 | locus YDR150W, strain NUM1, stronger effect = lower value 0.999 | locus YDR159W, strain sac3, stronger effect = lower value 1 | locus YDR162C, strain NBP2, stronger effect = lower value 1.03 | locus YDR195W, strain ref2 0.996 | locus YDR297W, strain sur2, stronger effect = lower value 1.03 | locus YDR318W, strain mcm21, stronger effect = lower value 0.996 | locus YDR334W, strain swr1, stronger effect = lower value 1.03 | locus YDR335W, strain msn5, stronger effect = lower value 1.01 | locus YDR363W, strain ESC2, stronger effect = lower value 1.01 | locus YDR388W, stronger effect = lower value 0.985 | locus YDR392W, strain spt3, stronger effect = lower value 1.04 | locus YDR502C, strain sam2, stronger effect = lower value 0.985 | locus YEL003W, strain gim4, stronger effect = lower value 1.03 | locus YEL037C, strain rad23, stronger effect = lower value 1.01 | locus YEL061C, strain CIN8 (second series), stronger effect = lower value 1.03 | locus YEL061C, strain CIN8, stronger effect = lower value 1.01 | locus YER002W, strain NOP16, stronger effect = lower value 0.995 | locus YER015W, strain faa2, stronger effect = lower value 1.02 | locus YER016W, strain bim1, stronger effect = lower value 1.01 | locus YER110C, stronger effect = lower value 0.989 | locus YER111C, strain swi4, stronger effect = lower value 1.03 | locus YER155C, strain BEM2 (second series), stronger effect = lower value 0.996 | locus YER155C, strain BEM2, stronger effect = lower value 1.01 | locus YER167W, strain BCK2, stronger effect = lower value 1.02 | locus YFR010W, strain ubp6, stronger effect = lower value 1 | locus YGL078C, strain dbp3, stronger effect = lower value 0.988 | locus YGL086W, strain mad1, stronger effect = lower value 0.991 | locus YGL167C, strain pmr1, stronger effect = lower value 1.02 | locus YGL173C, strain kem1, stronger effect = lower value 1.02 | locus YGL227W, strain vid30, stronger effect = lower value 1 | locus YGL240W, strain doc1, stronger effect = lower value 1.04 | locus YGL248W, strain PDE1, stronger effect = lower value 1.01 | locus YGL253W, strain hxk2, stronger effect = lower value 1.03 | locus YGR078C, strain PAC10, stronger effect = lower value 1.01 | locus YGR135W, strain pre9, stronger effect = lower value 0.991 | locus YGR229C, strain SMI1, stronger effect = lower value 1.03 | locus YGR252W, strain gcn5, stronger effect = lower value 0.974 | locus YHR013C, strain ard1, stronger effect = lower value 1.02 | locus YHR027C, strain rpn1, stronger effect = lower value 1.03 | locus YHR030C, strain SLT2, stronger effect = lower value 1.02 and 1.08 | locus YHR079C, strain IRE1 (second series), stronger effect = lower value 0.995 | locus YHR079C, strain IRE1, stronger effect = lower value 1.05 | locus YHR094C, strain hxt1, stronger effect = lower value 0.994 | locus YHR129C, strain ARP1, stronger effect = lower value 1.01 | locus YHR142W, strain chs7, stronger effect = lower value 1.06 | locus YHR200W, strain rpn10, stronger effect = lower value 0.994 | locus YIL066C, strain RNR3, stronger effect = lower value 1.03 | locus YIL073C, strain SPO22, stronger effect = lower value 1.02 | locus YIL125W, strain kgd1, stronger effect = lower value 0.991 | locus YIR030C, strain dcg1, stronger effect = lower value 0.992 | locus YJL092W, strain hpr5, stronger effect = lower value 1.02 | locus YJL095W, strain BCK1 (second series), stronger effect = lower value 1 | locus YJL095W, strain BCK1, stronger effect = lower value 0.988 and 1.05 | locus YJL115W, strain asf1, stronger effect = lower value 1.05 | locus YJL129C, strain trk1, stronger effect = lower value 1.03 | locus YJL134W, strain LCB3, stronger effect = lower value 1.01 | locus YJL154C, strain vps35, stronger effect = lower value 1.02 | locus YJL164C, strain tpk1, stronger effect = lower value 1.04 | locus YJL166W, strain qcr8, stronger effect = lower value 1.02 | locus YJL168C, strain set2, stronger effect = lower value 0.993 | locus YJL187C, strain SWE1 (second series), stronger effect = lower value 0.997 | locus YJR043C, strain POL32, stronger effect = lower value 1.04 | locus YJR066W, strain TOR1, stronger effect = lower value 0.998 | locus YJR075W, strain HOC1, stronger effect = lower value 1.01 and 0.99

Source: PubChem BioAssay AID1159580 (chemical genetic matrix, 2015)
